Experiment [1] can be described thus: NCI Yeast Anticancer Drug Screen. Data for the rad50 strain (AID 155).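 Further: 0% = growth of vehicle-only cultures of the same strain.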 The following applies: S. cerevisiae rad50 strain growth inhibition, hits give high values. The procedure, abridged:
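Cells are treated with compound, grown, and their growth is then scored against vehicle-only cultures of the same repair-deficient yeast strain.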

A short description of experiment [2]: NCI Yeast Anticancer Drug Screen. Data for the mec2-1 strain (AID 157). The following applies: S. cerevisiae mec2-1 strain, hits give high values. The procedure, abridged: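 Cells of the genetically defined mec2-1 yeast strain are incubated with test compound. Inhibition of growth is calculated against vehicle-treated controls.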
Experiment [3] can be described thus: NCI Yeast Anticancer Drug Screen. Data for the sgs1 mgt1 strain (AID 161).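 Further: 0% = growth of cultures given vehicle only.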 The following applies: S. cerevisiae sgs1 mgt1 strain, hits give high values. The procedure, abridged: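 Read-out: growth inhibition vs vehicle controls. Cells: mutant yeast strain deficient in DNA damage repair.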
Experiment [4] in a line: NCI Yeast Anticancer Drug Screen. Data for the cln2 rad14 strain (AID 165).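 Further: 0% = growth equal to vehicle treated cultures.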 The following applies: S. cerevisiae cln2 rad14 strain, hits give high values. The procedure, abridged:
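The screen exposed genetically defined yeast (cln2 rad14) to test compounds and scored growth inhibition relative to vehicle-treated controls.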

The nature of experiment [5]: NCI Yeast Anticancer Drug Screen. Data for the bub3 strain (AID 167). The following applies: S. cerevisiae bub3 mutant strain, hits give high values. The method, boiled down: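 Part of a panel of yeast mutants defective in DNA damage repair or cell cycle regulation. Each strain is grown with compound, and inhibition is calculated relative to solvent-treated cultures.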

Experiment [6] is described as follows: NCI Yeast Anticancer Drug Screen. Data for the mlh1 rad18 strain (AID 175). The following applies: S. cerevisiae mlh1 rad18 strain growth inhibition, hits give high values. The method, boiled down:
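Compound-treated yeast growth, normalised to vehicle controls. Strain bears defined DNA repair mutations.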

[7] abbreviates: at 5.0 µM (retest, dose inferred, filed as 0.5).
The mark [8] stands for this setting: at 50.0 µM (retest, dose inferred, filed as 5.0).

Compounds without any hit were thinned out: in the full panel of roughly 79,000, 15% have a hit. Unmarked numbers belong to inactive results. Calls of active or inactive are those of the source. No stated cut-off is given here; in the data, active means growth inhibition above about 70%; inactive means the rest.

For the molecule `Cc1c(C(=O)N(CCO)CCO)[n+](=O)c2ccccc2n1[O-]`, the growth inhibition in experiment [1] (setting [7]) is 5%; in experiment [1] (setting [8]) it was 3%; in experiment [1] (at 50.0 µM), 28.9%; in experiment [2] (setting [7]), 13%; in experiment [2] (setting [8]), 7%; in experiment [2] (at 50.0 µM), -5.35%. The growth inhibition in experiment [3] (setting [7]) is 38%; in experiment [3] (setting [8]), 18%; in experiment [3] (at 50.0 µM), 14.7%; in experiment [4] (setting [7]), 1%; in experiment [4] (setting [8]) it was 2%; in experiment [4] (at 50.0 µM), 39%. Moreover, the growth inhibition was 3% in experiment [5] (setting [7]); 26% in experiment [5] (setting [8]); -5.1% in experiment [5] (at 50.0 µM); 31% in experiment [6] (setting [7]); 13% in experiment [6] (setting [8]); 65.7% in experiment [6] (at 50.0 µM).

As to `CCCCCCC/C=C/C(=O)OC1C(OC2C(OC(CCCCCCC)CC(=O)OC(CCCCCCC)CC(=O)O)OC(C)C(O)C2O)OC(C)C(O)C1O` (stereo not given), the growth inhibition in experiment [1] (setting [7]) was -18%; in experiment [1] (setting [8]), 70% (active); in experiment [1] (at 50.0 µM), 91.5% (active); in experiment [2] (setting [7]), -37%; in experiment [2] (setting [8]) it was 57%; in experiment [2] (at 50.0 µM), 81.8% (active). Also, the growth inhibition is -27% in experiment [3] (setting [7]); 62% in experiment [3] (setting [8]); 92.7% (active) in experiment [3] (at 50.0 µM); -40% in experiment [4] (setting [7]); 68% in experiment [4] (setting [8]); 90.1% (active) in experiment [4] (at 50.0 µM). For the same molecule, the growth inhibition is -42% in experiment [5] (setting [7]); 94% (active) in experiment [5] (setting [8]); 90% (active) in experiment [5] (at 50.0 µM); -34% in experiment [6] (setting [7]); 95% (active) in experiment [6] (setting [8]); 89.5% (active) in experiment [6] (at 50.0 µM).

Consider `C=CCOc1c(CCC)cc(CN)cc1CCC`, for which the growth inhibition in experiment [1] (setting [7]) is -2%; in experiment [1] (setting [8]), 2%; in experiment [1] (at 50.0 µM), 4.45%; in experiment [2] (setting [7]), -2%; in experiment [2] (setting [8]), -6%; in experiment [2] (at 50.0 µM), -8.2%. For the same molecule, the growth inhibition in experiment [3] (setting [7]) was 5%; in experiment [3] (setting [8]) it was 23%; in experiment [3] (at 50.0 µM), 24.6%; in experiment [4] (setting [7]), 1%; in experiment [4] (setting [8]), -7%; in experiment [4] (at 50.0 µM), 58.5%. The growth inhibition in experiment [5] (setting [7]) is -3%; in experiment [5] (setting [8]), 7%; in experiment [5] (at 50.0 µM), 2.55%; in experiment [6] (setting [7]), -1%; in experiment [6] (setting [8]) it was 11%; in experiment [6] (at 50.0 µM) it was 49.8%.

Take `O=C1N(Cc2ccccc2)CC1(c1ccccc1)C1CCCCC1O` (stereo not given): the growth inhibition in experiment [1] (setting [7]) is -1%; in experiment [1] (setting [8]), 96% (active); in experiment [1] (at 50.0 µM) it was -18.1%; in experiment [2] (setting [7]), -5%; in experiment [2] (setting [8]) it was 49%; in experiment [2] (at 50.0 µM), 7.8%. Moreover, the growth inhibition in experiment [3] (setting [7]) was -3%; in experiment [3] (setting [8]) it was 82% (active); in experiment [3] (at 50.0 µM), 35.5%; in experiment [4] (setting [7]), -8%; in experiment [4] (setting [8]), 84% (active); in experiment [4] (at 50.0 µM) it was 6.9%. Besides, the growth inhibition in experiment [5] (setting [7]) was -2%; in experiment [5] (setting [8]), 93% (active); in experiment [5] (at 50.0 µM) it was 65.6%; in experiment [6] (setting [7]), -2%; in experiment [6] (setting [8]), 93% (active); in experiment [6] (at 50.0 µM), 4.1%.

Regarding `O=C(c1ccc(O)cc1)c1ccccc1O`, the growth inhibition in experiment [1] (setting [7]) is 6%; in experiment [1] (setting [8]), 76% (active); in experiment [1] (at 50.0 µM) it was 63.8%; in experiment [2] (setting [7]), -7%; in experiment [2] (setting [8]) it was 23%; in experiment [2] (at 50.0 µM) it was 37.2%. For the same molecule, the growth inhibition in experiment [3] (setting [7]) was -2%; in experiment [3] (setting [8]), 14%; in experiment [3] (at 50.0 µM), 44.4%; in experiment [4] (setting [7]), -1%; in experiment [4] (setting [8]), 3%; in experiment [4] (at 50.0 µM), -7.55%. In addition, the growth inhibition was 45% in experiment [5] (setting [7]); 41% in experiment [5] (setting [8]); 17.9% in experiment [5] (at 50.0 µM); -2% in experiment [6] (setting [7]); 23% in experiment [6] (setting [8]); 51.6% in experiment [6] (at 50.0 µM).

Turning to `Cc1ccc(O)c(Cc2ccc(Cl)cc2)c1`, the growth inhibition was -146% in experiment [1] (setting [7]); 97% (active) in experiment [1] (setting [8]); 74.7% (active) in experiment [1] (at 50.0 µM); -54% in experiment [2] (setting [7]); 99% (active) in experiment [2] (setting [8]); 99.8% (active) in experiment [2] (at 50.0 µM). Further, the growth inhibition in experiment [3] (setting [7]) was -56%; in experiment [3] (setting [8]), 99% (active); in experiment [3] (at 50.0 µM), 64.3%; in experiment [4] (setting [7]), -80%; in experiment [4] (setting [8]) it was 99% (active); in experiment [4] (at 50.0 µM) it was 99.5% (active). Besides, the growth inhibition was -76% in experiment [5] (setting [7]); 98% (active) in experiment [5] (setting [8]); 99.6% (active) in experiment [5] (at 50.0 µM); -119% in experiment [6] (setting [7]); 96% (active) in experiment [6] (setting [8]); 99.6% (active) in experiment [6] (at 50.0 µM).

Turning to `COc1cc(CNC(=O)CCCCCCCC/C=C/Br)ccc1O`, the growth inhibition was -32% in experiment [1] (setting [7]); 93% (active) in experiment [1] (setting [8]); 84.7% (active) in experiment [1] (at 50.0 µM); -7% in experiment [2] (setting [7]); 96% (active) in experiment [2] (setting [8]); 85.8% (active) in experiment [2] (at 50.0 µM). The growth inhibition in experiment [3] (setting [7]) was -2%; in experiment [3] (setting [8]), 92% (active); in experiment [3] (at 50.0 µM), 90.5% (active); in experiment [4] (setting [7]), -4%; in experiment [4] (setting [8]), 94% (active); in experiment [4] (at 50.0 µM), 85% (active). The growth inhibition is -4% in experiment [5] (setting [7]); 95% (active) in experiment [5] (setting [8]); 87.6% (active) in experiment [5] (at 50.0 µM); -16% in experiment [6] (setting [7]); 92% (active) in experiment [6] (setting [8]); 87.5% (active) in experiment [6] (at 50.0 µM).

With `COc1ccc2ccc(=O)oc2c1CC=C(C)C`, the growth inhibition is 88% (active) in experiment [1] (setting [7]); 98% (active) in experiment [1] (setting [8]); 46.5% in experiment [1] (at 50.0 µM); 13% in experiment [2] (setting [7]); 99% (active) in experiment [2] (setting [8]); 37.6% in experiment [2] (at 50.0 µM). Besides, the growth inhibition is 6% in experiment [3] (setting [7]); 99% (active) in experiment [3] (setting [8]); 72.5% (active) in experiment [3] (at 50.0 µM); 7% in experiment [4] (setting [7]); 98% (active) in experiment [4] (setting [8]); -9.6% in experiment [4] (at 50.0 µM). The growth inhibition in experiment [5] (setting [7]) is 14%; in experiment [5] (setting [8]) it was 98% (active); in experiment [5] (at 50.0 µM), 62%; in experiment [6] (setting [7]), 13%; in experiment [6] (setting [8]), 98% (active); in experiment [6] (at 50.0 µM), 31.5%.

As for `CC(=O)N(C1=CC(=O)c2ccccc2C1=O)c1ccc(Cl)cc1`, the growth inhibition in experiment [1] (setting [7]) is 95% (active); in experiment [1] (setting [8]), 97% (active); in experiment [1] (at 50.0 µM), 96.7% (active); in experiment [2] (setting [7]), 92% (active); in experiment [2] (setting [8]) it was 98% (active); in experiment [2] (at 50.0 µM), 95% (active). Moreover, the growth inhibition in experiment [3] (setting [7]) is 95% (active); in experiment [3] (setting [8]), 97% (active); in experiment [3] (at 50.0 µM) it was 95.2% (active); in experiment [4] (setting [7]), 52%; in experiment [4] (setting [8]) it was 98% (active); in experiment [4] (at 50.0 µM) it was 90.8% (active). Besides, the growth inhibition in experiment [5] (setting [7]) is 89% (active); in experiment [5] (setting [8]) it was 98% (active); in experiment [5] (at 50.0 µM), 90.5% (active); in experiment [6] (setting [7]), 92% (active); in experiment [6] (setting [8]) it was 98% (active); in experiment [6] (at 50.0 µM) it was 93.5% (active).

For the molecule `CCOC(=O)/C(=C/O)c1c[nH]c2ccccc12`, the growth inhibition was 0% in experiment [1] (setting [7]); 94% (active) in experiment [1] (setting [8]); 97.8% (active) in experiment [1] (at 50.0 µM); -4% in experiment [2] (setting [7]); 95% (active) in experiment [2] (setting [8]); 98.3% (active) in experiment [2] (at 50.0 µM). For the same molecule, the growth inhibition is -4% in experiment [3] (setting [7]); 95% (active) in experiment [3] (setting [8]); 96.8% (active) in experiment [3] (at 50.0 µM); 1% in experiment [4] (setting [7]); 96% (active) in experiment [4] (setting [8]); 96% (active) in experiment [4] (at 50.0 µM). Besides, the growth inhibition in experiment [5] (setting [7]) was 0%; in experiment [5] (setting [8]), 96% (active); in experiment [5] (at 50.0 µM), 97.3% (active); in experiment [6] (setting [7]), 3%; in experiment [6] (setting [8]), 96% (active); in experiment [6] (at 50.0 µM), 97.7% (active).

The values are drawn from PubChem BioAssay (NCI).
